Test results published in PubChem BioAssay AID1159580 (chemical genetic matrix, 2015).
Where “and” joins values, the source holds several entries; their conditions need not be identical. Equal entries are not always repeated. Screen size: about 5,500 compounds; about 2,000 (36%) were called active. Another 18% or so got no clear call; they are omitted. Rule as the data show it: active = normalized growth mostly below about 0.91 (no sharp cut-off); inconclusive = no clear call, values can overlap the other calls; inactive = mostly above about 0.92. This is one part of the list.

Test: chemical genetic growth profiling, strain panel (AID 1159580);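 also: tested at 20 µM; growth read once vehicle control cultures reached saturation at 30 °C; 1 = growth at the plate median or of vehicle wells; lower values mean less growth of the strain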
Details: S. cerevisiae deletion strains, growth OD

Measured: normalized growth

O=C(O)c1ccccc1O
inactive: locus YAL013W, strain DEP1, stronger effect = lower value 1.01 | locus YAL021C, strain ccr4, stronger effect = lower value 0.985 | locus YAL026C, strain drs2, stronger effect = lower value 0.984 | locus YAL030W, strain snc1, stronger effect = lower value 0.992 | locus YBL061C, strain skt5, stronger effect = lower value 0.979 | locus YBR009C, strain hhf1, stronger effect = lower value 0.996 | locus YBR021W, strain FUR4, stronger effect = lower value 0.994 | locus YBR023C, strain chs3, stronger effect = lower value 0.995 | locus YBR171W, strain sec66, stronger effect = lower value 0.996 | locus YBR229C, strain ROT2, stronger effect = lower value 1 | locus YBR231C, strain swc5, stronger effect = lower value 0.975 | locus YBR279W, strain paf1, stronger effect = lower value 0.979 | locus YCL011C, strain gbp2, stronger effect = lower value 0.983 | locus YCL016C, strain dcc1, stronger effect = lower value 1.01 | locus YCL029C, strain bik1, stronger effect = lower value 1.01 | locus YCL069W, strain vba3, stronger effect = lower value 0.994 | locus YCR088W, strain abp1, stronger effect = lower value 0.981 | locus YDL005C, strain med2, stronger effect = lower value 0.973 | locus YDL035C, strain GPR1, stronger effect = lower value 1.01 | locus YDL040C, strain nat1, stronger effect = lower value 0.969 | locus YDL074C, strain BRE1, stronger effect = lower value 1.03 | locus YDL101C, strain DUN1, stronger effect = lower value 1.01 | locus YDL134C, strain PPH21, stronger effect = lower value 1.01 | locus YDL185W, strain tfp1, stronger effect = lower value 0.992 | locus YDL192W, strain arf1, stronger effect = lower value 1.01 | locus YDR001C, strain nth1, stronger effect = lower value 0.955 | locus YDR069C, strain doa4, stronger effect = lower value 0.975 | locus YDR101C, strain arx1, stronger effect = lower value 1.01 | locus YDR137W, strain rgp1, stronger effect = lower value 0.997 | locus YDR159W, strain sac3, stronger effect = lower value 0.976 | locus YDR162C, strain NBP2, stronger effect = lower value 1.01 | locus YDR195W, strain ref2 0.904 | locus YDR297W, strain sur2, stronger effect = lower value 0.984 | locus YDR318W, strain mcm21, stronger effect = lower value 1.03 | locus YDR334W, strain swr1, stronger effect = lower value 0.916 | locus YDR335W, strain msn5, stronger effect = lower value 0.959 | locus YDR388W, stronger effect = lower value 1.01 | locus YDR392W, strain spt3, stronger effect = lower value 1.02 | locus YDR502C, strain sam2, stronger effect = lower value 1.01 | locus YEL003W, strain gim4, stronger effect = lower value 0.973 | locus YEL037C, strain rad23, stronger effect = lower value 0.986 | locus YEL061C, strain CIN8 (second series), stronger effect = lower value 0.959 | locus YEL061C, strain CIN8, stronger effect = lower value 1 | locus YER015W, strain faa2, stronger effect = lower value 0.968 | locus YER016W, strain bim1, stronger effect = lower value 0.978 | locus YER110C, stronger effect = lower value 1.01 | locus YER111C, strain swi4, stronger effect = lower value 0.97 | locus YER155C, strain BEM2 (second series), stronger effect = lower value 0.967 | locus YER155C, strain BEM2, stronger effect = lower value 0.992 | locus YER167W, strain BCK2, stronger effect = lower value 1 | locus YFR010W, strain ubp6, stronger effect = lower value 0.978 | locus YGL078C, strain dbp3, stronger effect = lower value 0.998 | locus YGL086W, strain mad1, stronger effect = lower value 1 | locus YGL167C, strain pmr1, stronger effect = lower value 0.968 | locus YGL173C, strain kem1, stronger effect = lower value 0.995 | locus YGL227W, strain vid30, stronger effect = lower value 0.971 | locus YGL240W, strain doc1, stronger effect = lower value 0.983 | locus YGL248W, strain PDE1, stronger effect = lower value 1 | locus YGL253W, strain hxk2, stronger effect = lower value 0.973 | locus YGR078C, strain PAC10, stronger effect = lower value 1 | locus YGR135W, strain pre9, stronger effect = lower value 1.03 | locus YGR252W, strain gcn5, stronger effect = lower value 1.01 | locus YHR013C, strain ard1, stronger effect = lower value 1.01 | locus YHR027C, strain rpn1, stronger effect = lower value 0.984 | locus YHR030C, strain SLT2, stronger effect = lower value 1.01 | locus YHR079C, strain IRE1 (second series), stronger effect = lower value 1.02 | locus YHR079C, strain IRE1, stronger effect = lower value 1.06 | locus YHR094C, strain hxt1, stronger effect = lower value 0.997 | locus YHR129C, strain ARP1, stronger effect = lower value 0.998 | locus YHR142W, strain chs7, stronger effect = lower value 0.997 | locus YHR200W, strain rpn10, stronger effect = lower value 1.01 | locus YIL066C, strain RNR3, stronger effect = lower value 1 | locus YIL073C, strain SPO22, stronger effect = lower value 1.05 | locus YIL125W, strain kgd1, stronger effect = lower value 0.994 | locus YIR030C, strain dcg1, stronger effect = lower value 1 | locus YJL092W, strain hpr5, stronger effect = lower value 0.996 | locus YJL095W, strain BCK1 (second series), stronger effect = lower value 0.978 | locus YJL095W, strain BCK1, stronger effect = lower value 1.01 and 0.995 | locus YJL115W, strain asf1, stronger effect = lower value 0.951 | locus YJL129C, strain trk1, stronger effect = lower value 0.956 | locus YJL134W, strain LCB3, stronger effect = lower value 1 | locus YJL154C, strain vps35, stronger effect = lower value 0.961 | locus YJL164C, strain tpk1, stronger effect = lower value 0.993 | locus YJL166W, strain qcr8, stronger effect = lower value 0.994 | locus YJL168C, strain set2, stronger effect = lower value 1.01 | locus YJL187C, strain SWE1 (second series), stronger effect = lower value 1 | locus YJR043C, strain POL32, stronger effect = lower value 0.979
